Measurements published in PubChem BioAssay AID1159580 (chemical genetic matrix, 2015).
Among all 5,500 compounds or so, about 2,000 (36%) were called active. Another 18% or so got no clear call; they are omitted. No stated cut-off is given here; in the data, active means normalized growth mostly below about 0.91 (no sharp cut-off); inconclusive means no clear call, values can overlap the other calls; inactive means mostly above about 0.92. Some of the results follow.

Assay: chemical genetic growth profiling, strain panel (AID 1159580);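 further: tested at 20 µM; growth read once vehicle control cultures reached saturation at 30 °C; 1 = growth at the plate median or of vehicle wells; lower values mean less growth of the strain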
Details: growth OD

Measured: normalized growth

COC(=O)[C@@H]1C(O)CC[C@H]2CN3CCc4c([nH]c5ccccc45)[C@@H]3C[C@@H]21 (some centres not stated)
inactive: S. cerevisiae deletion strains, locus YJR075W, strain HOC1, hits give low values 0.993 | S. cerevisiae deletion strains, locus YKL009W, strain mrt4, hits give low values 0.968 | S. cerevisiae deletion strains, locus YKL068W, hits give low values 0.982 | S. cerevisiae deletion strains, locus YKL085W, strain MDH1 (second series), hits give low values 0.982 | S. cerevisiae deletion strains, locus YKL085W, strain MDH1, hits give low values 0.982 | S. cerevisiae deletion strains, locus YKL160W, strain elf1, hits give low values 1.01 | S. cerevisiae deletion strains, locus YKL190W, strain CNB1, hits give low values 0.994 | S. cerevisiae deletion strains, locus YKR001C, strain vps1, hits give low values 0.979 | S. cerevisiae deletion strains, locus YKR026C, strain gcn3, hits give low values 1.01 | S. cerevisiae deletion strains, locus YKR091W, strain srl3, hits give low values 1.02 | S. cerevisiae deletion strains, locus YLL001W, strain dnm1, hits give low values 1.02 | S. cerevisiae deletion strains, locus YLL026W, hits give low values 1.01 | S. cerevisiae deletion strains, locus YLL041C, strain sdh2, hits give low values 1.02 | S. cerevisiae deletion strains, locus YLR027C, strain aat2, hits give low values 1.01 | S. cerevisiae deletion strains, locus YLR039C, strain RIC1, hits give low values 0.977 | S. cerevisiae deletion strains, locus YLR058C, strain SHM2, hits give low values 0.988 | S. cerevisiae deletion strains, locus YLR102C, strain apc9, hits give low values 0.995 | S. cerevisiae deletion strains, locus YLR113W, strain HOG1, hits give low values 1 | S. cerevisiae deletion strains, locus YLR221C, strain rsa3, hits give low values 1 | S. cerevisiae deletion strains, locus YLR258W, strain gsy2, hits give low values 1.01 | S. cerevisiae deletion strains, locus YLR262C, strain YPT6 (second series), hits give low values 1 | S. cerevisiae deletion strains, locus YLR262C, strain YPT6, hits give low values 0.962 | S. cerevisiae deletion strains, locus YLR268W, strain sec22, hits give low values 1.01 | S. cerevisiae deletion strains, locus YLR320W, strain mms22, hits give low values 1.01 | S. cerevisiae deletion strains, locus YLR330W, strain CHS5, hits give low values 0.996 | S. cerevisiae deletion strains, locus YLR342W, strain FKS1 (second series), hits give low values 0.978 | S. cerevisiae deletion strains, locus YLR342W, strain FKS1, hits give low values 1.01 | S. cerevisiae deletion strains, locus YLR357W, strain rsc2, hits give low values 1.01 | S. cerevisiae deletion strains, locus YLR370C, strain arc18, hits give low values 1.02 | S. cerevisiae deletion strains, locus YLR371W, strain rom2, hits give low values 0.976 | S. cerevisiae deletion strains, locus YLR384C, strain iki3, hits give low values 1.02 | S. cerevisiae deletion strains, locus YLR418C, strain cdc73, hits give low values 1.05 | S. cerevisiae deletion strains, locus YML016C, strain PPZ1, hits give low values 0.983 | S. cerevisiae deletion strains, locus YML032C, strain rad52, hits give low values 0.971 | S. cerevisiae deletion strains, locus YML120C, strain ndi1, hits give low values 1.02 | S. cerevisiae deletion strains, locus YML124C, strain tub3, hits give low values 0.991 | S. cerevisiae deletion strains, locus YMR058W, strain fet3, hits give low values 1.01 | S. cerevisiae deletion strains, locus YMR078C, strain ctf18, hits give low values 0.988 | S. cerevisiae deletion strains, locus YMR125W, strain sto1, hits give low values 1 | S. cerevisiae deletion strains, locus YMR129W, hits give low values 1.01 | S. cerevisiae deletion strains, locus YMR205C, strain PFK2, hits give low values 1.03 | S. cerevisiae deletion strains, locus YMR223W, strain ubp8, hits give low values 0.97 | S. cerevisiae deletion strains, locus YMR231W, strain pep5, hits give low values 1.01 | S. cerevisiae deletion strains, locus YMR263W, strain SAP30, hits give low values 0.995 | S. cerevisiae deletion strains, locus YMR307W, strain GAS1, hits give low values 1 | S. cerevisiae deletion strains, locus YNL067W, strain RPL9B, hits give low values 1.01 | S. cerevisiae deletion strains, locus YNL071W, strain lat1, hits give low values 1.02 | S. cerevisiae deletion strains, locus YNL128W, strain TEP1, hits give low values 1 | S. cerevisiae deletion strains, locus YNL153C, strain GIM3, hits give low values 1.01 | S. cerevisiae deletion strains, locus YNL183C, strain NPR1, hits give low values 0.973 | S. cerevisiae deletion strains, locus YNL209W, strain ssb2, hits give low values 1.01 | S. cerevisiae deletion strains, locus YNL233W, strain BNI4, hits give low values 1.01 | S. cerevisiae deletion strains, locus YNL248C, strain rpa49, hits give low values 1.01 | S. cerevisiae deletion strains, locus YNL250W, strain rad50, hits give low values 0.975 | S. cerevisiae deletion strains, locus YNL271C, strain bni1, hits give low values 0.987 | S. cerevisiae deletion strains, locus YNL298W, strain CLA4, hits give low values 0.975 | S. cerevisiae deletion strains, locus YNL307C, strain MCK1, hits give low values 0.996 | S. cerevisiae deletion strains, locus YNL322C, strain KRE1 (second series), hits give low values 1.01 | S. cerevisiae deletion strains, locus YNL322C, strain KRE1, hits give low values 0.99 | S. cerevisiae deletion strains, locus YNR049C, strain mso1, hits give low values 1.01 | S. cerevisiae deletion strains, locus YNR052C, strain pop2, hits give low values 0.989 | S. cerevisiae deletion strains, locus YOL006C, strain TOP1, hits give low values 1.01 | S. cerevisiae deletion strains, locus YOL012C, strain htz1 0.815 | S. cerevisiae deletion strains, locus YOL147C, strain pex11, hits give low values 0.99 | S. cerevisiae deletion strains, locus YOR001W, strain rrp6, hits give low values 1.02 | S. cerevisiae deletion strains, locus YOR061W, strain CKA2, hits give low values 0.996 | S. cerevisiae deletion strains, locus YOR069W, strain VPS5, hits give low values 0.992 | S. cerevisiae deletion strains, locus YOR070C, strain gyp1, hits give low values 1.02 | S. cerevisiae deletion strains, locus YOR080W, strain dia2, hits give low values 1.01 | S. cerevisiae deletion strains, locus YOR083W, strain WHI5, hits give low values 1 | S. cerevisiae deletion strains, locus YOR106W, strain vam3, hits give low values 0.997 | S. cerevisiae deletion strains, locus YOR136W, strain idh2, hits give low values 0.99 | S. cerevisiae deletion strains, locus YOR144C, strain elg1, hits give low values 0.983 | S. cerevisiae deletion strains, locus YOR184W, strain ser1, hits give low values 0.981 | S. cerevisiae deletion strains, locus YOR231W, strain MKK1, hits give low values 1.02 | S. cerevisiae deletion strains, locus YOR265W, strain rbl2, hits give low values 0.998 | S. cerevisiae deletion strains, locus YOR270C, strain vph1, hits give low values 1 | S. cerevisiae deletion strains, locus YOR290C, strain snf2, hits give low values 0.971 | S. cerevisiae deletion strains, locus YOR316C, strain cot1, hits give low values 0.981 | S. cerevisiae deletion strains, locus YPL051W, strain arl3, hits give low values 0.995 | S. cerevisiae deletion strains, locus YPL055C, strain LGE1, hits give low values 1.01 | S. cerevisiae deletion strains, locus YPL078C, strain atp4, hits give low values 1.03 | S. cerevisiae deletion strains, locus YPL106C, strain sse1, hits give low values 1 | S. cerevisiae deletion strains, locus YPL240C, strain hsp82, hits give low values 1.01 | S. cerevisiae deletion strains, locus YPL241C, strain CIN2, hits give low values 0.99 | S. cerevisiae deletion strains, locus YPL256C, strain CLN2, hits give low values 1 | S. cerevisiae deletion strains, locus YPR119W, strain clb2, hits give low values 0.994 | S. cerevisiae deletion strains, locus YPR141C, strain kar3, hits give low values 0.981 | S. cerevisiae deletion strains, locus YPR163C, strain tif3, hits give low values 0.988 | S. cerevisiae deletion strains, locus YPR167C, strain met16, hits give low values 0.994 | S. cerevisiae deletion strains, strain wtn01, hits give low values 0.995 | S. cerevisiae strains, strain wild type, hits give low values 0.998
